# Source: PubChem BioAssay
# Unmarked numbers belong to inactive results. No rule for the calls is given here. Numbered stars: 1 amine (or outer) side, 2 acyl side, 3 side chain; on linkers, the order of the positions; unused ones are H or OH. Bridge positions count the residues as written; N and C are the ends. Square brackets hold non-standard residues; d marks the D form. Peptide text beside a SMILES is read from it. * marks the point of attachment. ξ: configuration not given here. ΔAla(Z-3-ureido) = NC(=O)N/C=C(\N)C(=O)O; X2 = NC1=NC(O)CC(C(N[*:1])C(=O)[*:2])N1; ξβ3hOrn = NCCCC(N)CC(=O)*; Dap = NC[CH](N)C(=O)O
# Assay: hESC survival regulators, cell-based (AID 493140);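 also: cells exposed to compounds for four days before counting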
# Details: human embryonic stem cell survival screen; active compounds read high
row,Compound,survival
1,O=C(O)CCC/C=C\C/C=C\C=C\[C@@H](O)C/C=C\CCCCCO,89.3
2,COC1C(O)CC(=O)OC(C)CC=CC=CC(OC2CCC(N(C)C)C(C)O2)C(C)CC(CC=O)C1OC1OC(C)C(OC2CC(C)(O)C(O)C(C)O2)C(N(C)C)C1O (stereo unspecified),3.42
3,CC1O[C@@H](OC2/C=C/C=C/C=C/C=C/C[C@@H](C)OC(=O)/C=C/[C@H]3O[C@@H]3C[C@H](O)C[C@]3(O)C[C@H](O)[C@@H](C(=O)O)[C@H](C2)O3)C(O)C(N)[C@@H]1O (stereo partly specified),28.2
4,CCC(C(=O)C(C)C(O)C(C)CCc1ccc(C)c(O)c1C(=O)O)[C@H]1O[C@](CC)([C@H]2CC[C@](O)(CC)[C@H](C)O2)C[C@@H]1C (stereo partly specified),24.1
5,CCCCCC[C@@H](O)C/C=C\CCCCCCCC(=O)O,85.1
6,CCCCC/C=C\C\C=C/C=C/C=C/[C@@H](SCC(N)C(=O)NCC(=O)O)[C@@H](O)CCCC(=O)O (stereo partly specified),109
7,C[C@@H](O)CCC[C@H](O)/C=C/[C@H]1[C@H](O)CC(=O)[C@@H]1C/C=C\CCCC(=O)O,111
8,CCCCC[C@H](O)/C=C/[C@H]1OC(=O)C[C@H](O)[C@@H]1C/C=C\CCCC(=O)O,110
9,CC(C)NCC1CCc2cc(CO)c([N+](=O)[O-])cc2N1 (stereo unspecified),28.3
10,CCCCC/C=C\C=C\C(O)CCCCCCCC(=O)O (stereo unspecified),83.9
11,CCCCCCCN[C@H]1CCC[C@@H]1CCCCCCC(=O)O,114
12,CCCCCCCCCCCCC/C=C/[C@@H](O)[C@@H](N)COP(=O)(O)O,87.9
13,CCCCCCCCCCCCC/C=C/[C@@H](O)[C@H](COP(=O)([O-])OCC[N+](C)(C)C)NC(=O)CCCCCCCCCCCCCCCCC,81.8
14,NCCCC(N)CC(=O)NC1CNC(=O)C(C2CC(O)N=C(N)N2)NC(=O)/C(=C/NC(N)=O)NC(=O)C(CO)NC(=O)C(CO)NC1=O (stereo not drawn) (ξβ3hOrn-[Dap]SS[ΔAla(Z-3-ureido)][X2]; lactam 1-C; configuration not given here),10.8
15,O=C(O)c1cc(NCc2cc(O)ccc2O)ccc1O,90.2
16,CC1O[C@@H](O[C@@H]2C(CO)O[C@@H](OCC3O[C@@H](OC(=O)C45CC[C@@H](C)[C@H](C)[C@H]4C4=CC[C@@H]6[C@@]7(C)C[C@@H](O)[C@H](O)[C@@](C)(CO)C7CC[C@@]6(C)[C@]4(C)CC5)C(O)[C@H](O)[C@@H]3O)C(O)[C@@H]2O)C(O)[C@@H](O)[C@H]1O (stereo partly specified),9.83

row,Compound,survival
1,CC(C)C[C@H](NC(=O)[C@H](CCC(=O)O)NC(=O)CNC(=O)c1ccc(/C=C/C(=O)O)cc1)C(N)=O,88.2
2,CCCCC/C=C\C[C@@H](O)/C=C/C=C\CCC(=O)O,67.7
3,CCCCC[C@H](O)/C=C/[C@H]1OC(O)C[C@H](O)[C@@H]1C/C=C\CC(=O)O (stereo partly specified),117
4,C[C@@]1(OC(=O)/C=C\c2ccccc2)C[C@H](O)[C@@]2(O)C=CO[C@H](OC3OC(CO)C(O)C(O)C3O)C12 (stereo partly specified),6.83
5,CCCCC[C@H](O)/C=C/C=C\C/C=C\C=C\[C@@H](O)CCCC(=O)O,103
6,CNC1C(O)C2O[C@H](OC3C(N)C[C@@H](N)C(O)[C@H]3O)C(N)C[C@H]2O[C@@H]1O[C@H]1OC(CO)[C@@H](N)[C@H](O)C1O (stereo partly specified),10.6
7,Nc1ncc2[nH]cnc2n1,108
8,CCCCC/C=C\C/C=C\C/C=C\C=C\C1CCCC(=O)O1 (stereo unspecified),76.9
9,CCCCC/C=C\C=C\[C@@H](O)C/C=C\C/C=C\CCCC(=O)O,81.2
10,C=C(C)[C@@H]1CC[C@]2(CO)CC[C@]3(C)[C@H](CC[C@@H]4[C@@]5(C)CCC(O)C(C)(C)[C@@H]5CC[C@]43C)[C@@H]12 (stereo partly specified),7.33
11,CCCCC[C@H](O)/C=C/C=C\C=C\[C@@H](O)C/C=C\CCCC(=O)O,135
12,CCCCC[C@H](O)/C=C/C=C/C/C=C\CCCC(=O)O,94.8
13,CCCCC/C=C\C[C@@H]1O[C@H]1/C=C/C(O)C/C=C\CCCC(=O)O (stereo partly specified),93.9
14,CCCCCC#CC[C@@H](O)/C=C/C=C/C=C\[C@@H](O)CCCC(=O)O,71.7
15,C=Cc1c(C)c2cc3nc(cc4[nH]c(cc5nc(cc1[nH]2)C(C)=C5CCC(=O)O)c(CCC(=O)OC)c4C)[C@@]1(C)C3=CC=C(C(=O)OC)C1C(=O)OC (stereo partly specified) (tested in a mixture with another compound),12.9
